Experimental data as given in PubChem BioAssay AID1851 (National Center for Advancing Translational Sciences (NCATS), 2009).
Values joined by “and” are separate entries in the source; they are usually repeats but may differ in a detail not shown here. Equal values may be shown once. In all, about 16,000 compounds went through this assay and about 5,100 (32%) were called active. Another 25% or so got no clear call; they are omitted. Calls come from the whole dose curve; as a rule, active = well fitted curve in the direction sought with a large enough effect; inconclusive = small, poorly fitted or top-dose-only effect, or effect the other way; inactive = no such curve, though single readings can be large or run the other way. The list shows a part of the results.

Target: Cytochrome P450 3A4 (Homo sapiens) (UniProt P08684)
Sequence (P08684 whole entry, looked up): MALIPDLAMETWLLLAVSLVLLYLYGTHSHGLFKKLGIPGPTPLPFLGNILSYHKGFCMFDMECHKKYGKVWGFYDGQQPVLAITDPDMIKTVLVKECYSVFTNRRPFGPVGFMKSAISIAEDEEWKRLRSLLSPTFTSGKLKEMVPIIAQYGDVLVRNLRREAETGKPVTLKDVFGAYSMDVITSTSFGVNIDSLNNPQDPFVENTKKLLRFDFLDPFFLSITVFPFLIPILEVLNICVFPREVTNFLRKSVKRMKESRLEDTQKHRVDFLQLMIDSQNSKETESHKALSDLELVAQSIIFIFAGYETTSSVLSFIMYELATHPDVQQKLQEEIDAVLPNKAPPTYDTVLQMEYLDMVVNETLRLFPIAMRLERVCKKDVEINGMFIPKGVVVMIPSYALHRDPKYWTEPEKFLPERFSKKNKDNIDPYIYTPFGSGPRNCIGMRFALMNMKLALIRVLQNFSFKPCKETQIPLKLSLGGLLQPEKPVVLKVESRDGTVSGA
Assay: Cytochrome panel assay with activity outcomes
Details: recombinant CYP, pro-luciferin dealkylation, luminescence, p450-cyp3a4; series mostly up to 57.1 µM; activity, negative = inhibition: at the top concentration
% is set by controls: 0 for no effect and ±100 for the full control effect.

activity, negative = inhibition, inactive:
COc1cc(N2CCOCC2)ncn1 -0.512%
CC1CN(C(NC(=O)C(C)(C)C)C(Cl)(Cl)Cl)CC(C)O1 (stereo not drawn) -27.5%
COc1ccc(O[C@H]2C=C[C@@H](c3ccccc3)O[C@@H]2CO/N=C(\C)CCN2CCc3nc(-c4ccccc4)c(-c4ccccc4)cc3C2)cc1 -57.3% [at 11.4 µM]
CC1=C(C#N)C(NC(=O)C2CCCCC2)(C(F)(F)F)C(=O)N1 (stereo not drawn) -17.3%
Cc1cc(=O)oc(C)c1C(=O)NCc1ccccn1 -10.8%
CCC(=O)N[C@@H]1CCc2cccc(OC)c2C1 -19%
O=C(COc1ccc([N+](=O)[O-])cc1)NCc1ccccc1 -8.35%
NCCSC[C@H](N)C(=O)O -7.49% [at 11.4 µM]
CN(C)CCCn1c2c3ccccc3ccc2c2oc(=O)c3ccccc3c21 3.83% [at 11.4 µM]
N#CCCn1c(=O)cnc2cnc(OCc3ccccc3)nc21 -26.2%
COc1ccc2c(c1OC)C(=O)N(C(C)C(=O)O)C2=O (stereo not drawn) 4.09%
Cc1nc2cnc(Oc3cccc(Cl)c3)nc2n(C2CC2)c1=O -29.8%
COc1ccc(-n2c(=O)c(-c3ccc(Cl)cc3)nc3cnc(N4CCOCC4)nc32)cc1 -5.16%
CCCCCCCCC[n+]1cccc2c3ccccc3ccc21 6.4%
C[C@@H]1NC(=O)C/C=C\[C@@H](C)[C@@H]2C=C[C@H](O)[C@@H](COC(=O)[C@H](C)NC(=O)C/C=C\[C@@H](C)[C@@H]3C=C[C@H](O)[C@@H](COC1=O)O3)O2 6.73% [at 11.4 µM]
CC(SCc1cn2cc(Cl)ccc2n1)C(=O)O (stereo not drawn) -11.1%
C[N+]1(NCC[N@@+]2(C)CCc3ccccc3C2)CCCCC1 0.246% [at 11.4 µM]
O=C(O)c1c[nH]c2c(ccc3[nH]cc(C(=O)O)c(=O)c32)c1=O -16.3% [at 11.4 µM]
COc1ccc(C(=O)N2CC3(CC(c4cccc([N+](=O)[O-])c4)=NO3)C[C@H]2C(=O)NCC(N)=O)cc1 (stereo partly drawn) 15.2% [at 2.29 µM]
Cc1sc(N/N=C/C=C/c2ccccc2)nc1-c1ccccc1 -9.33% [at 11.4 µM]
NC1=C2NC=N[C@@H]2N(C/C=C\c2ccccc2)C=N1 -17.9% [at 11.4 µM]
Cc1ccc(NC(=O)NNC(=O)Cn2nc(-c3ccccc3)c(-c3ccccc3)c(C#N)c2=O)cc1 26.4% [at 0.457 µM]
CN1CCN(c2ccc([N+](=O)[O-])cc2S(=O)(=O)N2CCOCC2)CC1 -14.4%

AC50, active:
Nc1ccccc1C(=O)/C=C\c1ccc2c(c1)OCO2 3.16 µM
Cc1ccc2c(c1)nnn2C1CCN(S(=O)(=O)c2ccc(C(=O)N3C(C)CCCC3C)cc2)CC1 (stereo not drawn) 1.41 µM
CCn1c(COc2ccccc2)nnc1SCC(=O)Nc1cc(OC)ccc1OC 10 µM
COc1ccc(NC(=O)N2CCCC3(CCN(C(=O)c4ccco4)CC3)C2)cc1 15.8 µM
CC(C)C(=O)NCCn1ccc2ccccc21 12.6 µM
COc1ccc(OCCSc2ncn[nH]2)cc1 14.1 µM
Fc1ccc2nc3[nH]c4ccccc4c3nc2c1 14.1 µM
CN1CCc2cc3c(cc2[C@@H]1[C@@H]1C(=O)Oc2c1ccc1c2OCO1)OCO3 1.26 µM
COc1ccc(-n2ccnc2SCC(=O)Nc2ccccc2)cc1 11.2 µM
c1ccc(SC(Sc2ccccc2)c2ccc3c(c2)OCO3)cc1 2.51 µM
C=CCn1c(SCC(=O)NC2CCCCC2)nnc1C1CCCCC1 8.91 µM
N#CCCn1c(=O)c(CCc2ccccc2)nc2cnc(Oc3cccc(Cl)c3)nc21 0.794 µM
O=C(CCCn1c(=S)[nH]c2cc3c(cc2c1=O)OCO3)N1CCN(c2ncccn2)CC1 2 µM
CS(=O)(=O)N1CCC[C@@]2(CCN(c3ccncc3)C2)C1 7.94 µM
Cc1cc(C)nc(Nc2n[nH]c(-c3cccc4ccccc34)n2)n1 14.1 µM
CCc1cc2c(nc1CC)CCN(CC/C(C)=N/O[C@@H](C)c1cn([C@H](CO)Cc3ccccc3)nn1)C2 3.16 µM and 3.98 µM
COc1cccc([C@H]2Oc3ccc(OC)cc3/C(=N\O[C@@H](C)c3cn([C@H](CO)Cc4ccccc4)nn3)[C@@H]2O)c1 3.16 µM and 3.98 µM
CCO[C@H](c1cc(OC)cc([N+](=O)[O-])c1OC)[C@H](C)/C=C\CC(=O)OC 3.98 µM
Cc1c(Br)c([N+](=O)[O-])nn1C(C)C(=O)Nc1nccs1 (stereo not drawn) 20 µM
O=C(c1cccc(F)c1)N1CCC2(CCCN(Cc3cc(C(F)(F)F)cc(C(F)(F)F)c3)C2)CC1 10 µM
